The nature of assay [1]: BSK_CASM3C_SRB: Viability Assessment in the BioMAP Diversity Plus: CASM3C Assay (AID 2283050).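 Note: cells exposed to compound for 24 h.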 The settings on record: primary human coronary artery smooth muscle cells.
Read-out in assay [2]: Thrombomodulin, THBD (gene 7056)
The experiment in a line: BSK_CASM3C_Thrombomodulin: BioMAP Diversity Plus: CASM3C Assay for Thrombomodulin Biomarker Activity (AID 2283051).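 Note: thrombomodulin protein level measured by ELISA 24 h after dosing.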 The settings on record: primary human coronary artery smooth muscle cells; actives raise or lower the signal.

Read-out in assay [3]: Tissue Factor, F3 (gene 2152)
Briefly: BSK_CASM3C_TissueFactor: BioMAP Diversity Plus: CASM3C Assay for Tissue Factor Biomarker Activity (AID 2283052).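 Note: cell surface tissue factor protein level read by ELISA.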 The settings on record: primary human coronary artery smooth muscle cells; actives raise or lower the signal.

Read-out in assay [4]: Urokinase-type plasminogen activator receptor (uPAR), PLAUR (gene 5329)
The experiment in a line: BSK_CASM3C_uPAR: BioMAP Diversity Plus: CASM3C Assay for Urokinase-type plasminogen activator receptor (uPAR) Biomarker Activity (AID 2283054).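 Note: cell-surface uPAR protein level quantified by ELISA.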 The settings on record: primary human coronary artery smooth muscle cells; actives raise or lower the signal.

Read-out in assay [5]: Vascular cell adhesion molecule 1 (VCAM1), VCAM1 (gene 7412)
Briefly: BSK_CASM3C_VCAM1: BioMAP Diversity Plus: CASM3C Assay for Vascular cell adhesion molecule 1 (VCAM1) Biomarker Activity (AID 2283055).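 Note: VCAM-1 protein level quantified by ELISA on the cells.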 As to conditions: primary human coronary artery smooth muscle cells; actives raise or lower the signal.

Read-out in assay [6]: Collagen III, COL3A1 (gene 1281)
Briefly: BSK_hDFCGF_CollagenIII: BioMAP Diversity Plus: hDFCGF Assay for Collagen III Biomarker Activity (AID 2283056). As to conditions: primary human foreskin fibroblasts; actives raise or lower the signal. In a few lines:
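Cells: human foreskin fibroblasts, primary. Dosing followed by 24 h incubation, then ELISA for collagen III. Both increases and decreases scored relative to DMSO.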

Read-out in assay [7]: Epidermal growth factor receptor (EGFR), EGFR (gene 1956)
Briefly: BSK_hDFCGF_EGFR: BioMAP Diversity Plus: hDFCGF Assay for Epidermal growth factor receptor (EGFR) Biomarker Activity (AID 2283057). As to conditions: primary human foreskin fibroblasts; actives raise or lower the signal. An outline of the steps:
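hDFCGF system, primary human foreskin fibroblasts; compound 24 h; EGFR measured by ELISA; DMSO = negative control/baseline; bidirectional fitting.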

Read-out in assay [8]: Interleukin-8 (IL8), CXCL8 (gene 3576)
The experiment in a line: BSK_hDFCGF_IL8: BioMAP Diversity Plus: hDFCGF Assay for Interleukin-8 (IL8) Biomarker Activity (AID 2283058). As to conditions: primary human foreskin fibroblasts; actives raise or lower the signal. In a few lines: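 IL-8 levels from compound-treated primary human fibroblasts were read by ELISA at 24 h, with DMSO serving as baseline for bidirectional fitting.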

The nature of assay [9]: BSK_hDFCGF_Proliferation: Cell Proliferation Assessment in the BioMAP Diversity Plus: hDFCGF Assay (AID 2283059).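 Note: curves fitted for both rise and fall of signal versus DMSO baseline.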 As to conditions: primary human foreskin fibroblasts. An outline of the steps: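 Steps: dose primary human dermal fibroblasts (foreskin); […] fix in 10% TCA; stain with 0.1% SRB; read 560 nm; fit gain or loss of signal against DMSO.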
Read-out in assay [10]: Macrophage colony-stimulating factor (MCSF), CSF1 (gene 1435)
The experiment in a line: BSK_hDFCGF_MCSF: BioMAP Diversity Plus: hDFCGF Assay for Macrophage colony-stimulating factor (MCSF) Biomarker Activity (AID 2283060). As to conditions: primary human foreskin fibroblasts; actives raise or lower the signal. In a few lines:
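M-CSF levels, determined by ELISA, are taken at 24 h after dosing human skin fibroblasts. Responses in either direction are fitted with DMSO serving as the baseline.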

Assay [11] is described as follows: BSK_hDFCGF_SRB: Viability Assessment in the BioMAP Diversity Plus: hDFCGF Assay (AID 2283061).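 Note: cells exposed to compound for 24 h before the read.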 As to conditions: primary human foreskin fibroblasts. In a few lines:
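Cells were dosed with test chemical, cultured 24 h, fixed with 10% TCA, then stained with 0.1% SRB and read at 560 nm. The fibroblasts were human foreskin primary cells, and DMSO served as baseline.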

Read-out in assay [12]: TIMP metallopeptidase inhibitor 1 (TIMP1), TIMP1 (gene 7076)
The experiment in a line: BSK_hDFCGF_TIMP1: BioMAP Diversity Plus: hDFCGF Assay for TIMP metallopeptidase inhibitor 1 (TIMP1) Biomarker Activity (AID 2283062). As to conditions: primary human foreskin fibroblasts; actives raise or lower the signal. An outline of the steps:
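Fibroblasts from human foreskin are treated with test chemical and harvested at 24 h. TIMP-1 is quantified by ELISA, and gain or loss of signal is scored against DMSO.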

Read-out in assay [13]: Monokine induced gamma interferon (MIG), CXCL9 (gene 4283)
The experiment in a line: BSK_hDFCGF_MIG: BioMAP Diversity Plus: hDFCGF Assay for Monokine induced gamma interferon (MIG) Biomarker Activity (AID 2283063). As to conditions: primary human foreskin fibroblasts; actives raise or lower the signal. In a few lines:
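MIG signal, determined by ELISA, reflects 24 h chemical exposure of human skin primary fibroblasts. DMSO serves as negative control and baseline.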

Read-out in assay [14]: Matrix Metallopeptidase 1 (MMP1), MMP1 (gene 4312)
Briefly: BSK_hDFCGF_MMP1: BioMAP Diversity Plus: hDFCGF Assay for Matrix Metallopeptidase 1 (MMP1) Biomarker Activity (AID 2283064). The settings on record: primary human foreskin fibroblasts; actives raise or lower the signal. In a few lines:
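Primary human foreskin fibroblasts exposed to chemicals for 24 h; MMP1 measured by ELISA. Cytotoxicity tracked by SRB staining in parallel cultures; bidirectional fit relative to DMSO.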

Read-out in assay [15]: Vascular cell adhesion molecule 1 (VCAM1), VCAM1 (gene 7412)
Briefly: BSK_hDFCGF_VCAM1: BioMAP Diversity Plus: hDFCGF Assay for Vascular cell adhesion molecule 1 (VCAM1) Biomarker Activity (AID 2283065).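 For AC50: VCAM-1 protein level quantified by ELISA after 24 h chemical exposure.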 The settings on record: primary human foreskin fibroblasts; actives raise or lower the signal. An outline of the steps:
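Cells are dosed, cultured for 24 h, then VCAM-1 is quantified by ELISA; signal increases and decreases are both fitted relative to DMSO.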

Read-out in assay [16]: Interferon-gamma inducible Protein 10 (IP10), CXCL10 (gene 3627)
The experiment in a line: BSK_KF3CT_IP10: BioMAP Diversity Plus: KF3CT Assay for Interferon-gamma inducible Protein 10 (IP10) Biomarker Activity (AID 2283068). As to conditions: primary human keratinocytes with fibroblasts; actives raise or lower the signal. In a few lines: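 KF3CT co-culture (keratinocytes + foreskin fibroblasts), 24 h compound, IP-10 by ELISA; bidirectional fit vs DMSO baseline.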

Assay [17] is described as follows: BSK_KF3CT_SRB: Viability Assessment in the BioMAP Diversity Plus: KF3CT Assay (AID 2283069).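 Note: total protein by sulforhodamine B staining as a cytotoxicity measure; fitted for both signal gain and loss against DMSO baseline.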 The settings on record: primary human keratinocytes with fibroblasts. In a few lines:
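Human keratinocyte and foreskin fibroblast co-culture exposed to chemical for 24 h. Total protein measured in parallel cultures by 0.1% sulforhodamine B staining after 10% TCA fixation, read at 560 nm; bidirectional fit relative to DMSO.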

Read-out in assay [18]: Interferon-gamma inducible Protein 10 (IP10), CXCL10 (gene 3627)
Briefly: BSK_hDFCGF_IP10: BioMAP Diversity Plus: hDFCGF Assay for Interferon-gamma inducible Protein 10 (IP10) Biomarker Activity (AID 2283053). The settings on record: primary human foreskin fibroblasts; actives raise or lower the signal. An outline of the steps: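 Primary foreskin fibroblasts, human; 24 h compound exposure; IP-10 by ELISA; bidirectional fit vs DMSO.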

Read-out in assay [19]: Plasminogen activator inhibitor-1 (PAI1), SERPINE1 (gene 5054)
Briefly: BSK_hDFCGF_PAI1: BioMAP Diversity Plus: hDFCGF Assay for Plasminogen activator inhibitor-1 (PAI1) Biomarker Activity (AID 2283066). The settings on record: primary human foreskin fibroblasts; actives raise or lower the signal. An outline of the steps: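 Primary dermal fibroblasts (human foreskin), hDFCGF system; compound 24 h; PAI-1 by ELISA; bidirectional fit vs DMSO control.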

Read-out in assay [20]: Intercellular Adhesion Molecule 1 (ICAM1), ICAM1 (gene 3383)
The experiment in a line: BSK_KF3CT_ICAM1: BioMAP Diversity Plus: KF3CT Assay for Intercellular Adhesion Molecule 1 (ICAM1) Biomarker Activity (AID 2283067). As to conditions: primary human keratinocytes with fibroblasts; actives raise or lower the signal. In a few lines: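 Dose the keratinocyte/fibroblast co-culture, wait 24 h, measure ICAM-1 by ELISA, then fit increases or decreases against DMSO. Cytotoxicity is checked in parallel cultures by SRB total-protein staining.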

The values below come from PubChem BioAssay (EPA / NIEHS).

“And” between values parts separate entries of the source, which are not always exact repeats. Equal values may be shown once. The source holds several records for some structures; these can differ, active in one and inactive in another. The source made the active and inactive calls. Rule for the calls: active = hit-call score of the fitted dose curve at least 0.9, where 1 is the maximum; inactive = score below 0.9.

Usually AC50 stands for the concentration giving half of the maximal activity seen. As to `Oc1cc(Cl)ccc1Oc1ccc(Cl)cc1Cl`, the AC50 in assay [1] was 33.1 µM (active) [middle of 4 runs]; in assay [2], 4.67 µM (active); in assay [3] it was 28.3 µM (active) and 27.8 µM (active) and 22.2 µM (active); in assay [4], 32 µM (active) [middle of 4 runs]; in [5] it was 35.4 µM (active) [middle of 4 runs]; in [6], 7.46 µM (active) [middle of 4 runs]. For the same compound, the concentration at half-maximal activity (AC50) in [7] was 5.45 µM (active) and 5.46 µM (active); in assay [8] it was 30 µM (active) [middle of 4 runs]; in assay [9], 4.61 µM (active) [middle of 4 runs]; in assay [10] it was 10.7 µM (active) [middle of 4 runs]; in [11], 13.1 µM (active) and 9.31 µM (active) and 17 µM (active); in [12], 20 µM (active) [middle of 4 runs]. Further, the AC50 is 20.4 µM (active) and 14.1 µM (active) and 23.9 µM (active) in [13]; 29.9 µM (active) and 12.3 µM (active) and 26.1 µM (active) in [14]; 8.72 µM (active) [middle of 4 runs] in assay [15]; 33.7 µM (active) and 29 µM (active) in assay [16]; 30.1 µM (active) and 14.4 µM (active) and 28.2 µM (active) in assay [17]. Moreover, the result in [2], in [3], in assay [7] and in assay [16] was inactive.

Consider `CC(C)(C)C(O)/C(=C\c1ccc(Cl)cc1Cl)n1cncn1` (stereo unspecified), for which the outcome in assay [1], in assay [3], in assay [4], in assay [5], in assay [6] and in assay [7] was inactive. Besides, the outcome in assay [8], in [13] and in assay [14] was inactive. The AC50 in [2] is 15 µM (active); in assay [18] it was 36.5 µM (active); in [9] it was 29.8 µM (active); in assay [10], 26.5 µM (active); in assay [11] it was 20 µM (active); in assay [12], 25.7 µM (active). For the same compound, the AC50 in [15] is 31.6 µM (active); in assay [19], 9.85 µM (active); in assay [20], 34.4 µM (active); in [16], 29.7 µM (active); in [17], 20 µM (active).

Consider `CC(C)OC(=O)Nc1cccc(Cl)c1`, for which the result in [1], in assay [2], in assay [3], in assay [18], in assay [4] and in [5] was inactive. For the same compound, the outcome in assay [6], in assay [7], in assay [8], in assay [9], in [10] and in assay [11] was inactive. Besides, the outcome in [12], in [13], in assay [14], in assay [15], in [16] and in [17] was inactive.

In the case of `O=[N+]([O-])c1c(Cl)c(Cl)c(Cl)c(Cl)c1Cl`, the outcome in assay [1], in assay [3], in [4], in assay [5], in assay [7] and in assay [8] was inactive. Moreover, the outcome in assay [12] and in [20] was inactive. Besides, the AC50 was 24.8 µM (active) in assay [2]; 14.9 µM (active) in assay [6]; 19.7 µM (active) in assay [9]; 18 µM (active) in assay [10]; 31 µM (active) in assay [11]; 29.3 µM (active) in [13]. The AC50 in assay [14] is 255 nM (active); in [15], 20 µM (active); in assay [19] it was 28.8 µM (active); in [16] it was 17.6 µM (active); in [17] it was 25.3 µM (active).

In the case of `CCS(=O)(=O)c1cccnc1S(=O)(=O)NC(=O)Nc1nc(OC)cc(OC)n1`, the result in assay [1], in assay [2], in assay [3], in assay [18], in assay [4] and in assay [5] was inactive. Moreover, the result in [6], in assay [7], in [8], in assay [9], in assay [10] and in assay [11] was inactive. Further, the outcome in assay [12], in assay [13], in assay [14], in assay [15] and in [17] was inactive. In addition, in assay [16], the AC50 was 0.266 µM (active).
